Results reported in paper PMC11006913.
Where a chain is given by its changes, count along the chain named.

How the values were obtained:
Assay in all cases: PBM; 200 nM protein, PBS
Conditions in all cases: dsDNA, one strand shown
SIX6 [1] = biological target: T1, SIX6 (Homo sapiens, UniProt O95475 114-200, L167I)
T1 sequence: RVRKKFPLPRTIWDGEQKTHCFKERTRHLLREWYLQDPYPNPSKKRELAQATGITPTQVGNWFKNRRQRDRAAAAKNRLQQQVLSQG

SIX6 [2] = biological target: T2, SIX6 (Homo sapiens, UniProt O95475 114-200, L143V)
T2 sequence: T1 sequence with L30V, I54L

SIX6 [3] = biological target: T3, SIX6 (Homo sapiens, UniProt O95475 114-200, H141N)
T3 sequence: T1 sequence with H28N, I54L

SIX6 [4] = biological target: T4, SIX6 (Homo sapiens, UniProt O95475 114-200, T165P)
T4 sequence: T1 sequence with T52P, I54L

SIX6 [5] = biological target: T5, SIX6 (Homo sapiens, UniProt O95475 114-200, L167M)
T5 sequence: T1 sequence with I54M

SIX6 [6] = biological target: T6, SIX6 (Homo sapiens, UniProt O95475 114-200, L143M)
T6 sequence: T1 sequence with L30M, I54L

SIX6 [7] = biological target: T7, SIX6 (Homo sapiens, UniProt O95475 114-200, L143I)
T7 sequence: T1 sequence with L30I, I54L

SIX6 [8] = biological target: T8, SIX6 (Homo sapiens, UniProt O95475 114-200, T165G)
T8 sequence: T1 sequence with T52G, I54L

SIX6 [9] = biological target: T9, SIX6 (Homo sapiens, UniProt O95475 114-200, T139Q)
T9 sequence: T1 sequence with T26Q, I54L

SIX6 [10] = biological target: T10, SIX6 (Homo sapiens, UniProt O95475 114-200, T165A)
T10 sequence: T1 sequence with T52A, I54L

SIX6 [11] = biological target: T11, SIX6 (Homo sapiens, UniProt O95475 114-200, L167V)
T11 sequence: T1 sequence with I54V

SIX6 [12] = biological target: T12, SIX6 (Homo sapiens, UniProt O95475 114-200)
T12 sequence: T1 sequence with I54L

SIX6 [13] = biological target: T13, SIX6 (Homo sapiens, UniProt O95475 114-200, T165I)
T13 sequence: T1 sequence with T52I, I54L

Sequence | binding signal (SIX6 [1]) | binding signal (SIX6 [2]) | binding signal (SIX6 [3]) | binding signal (SIX6 [4]) | binding signal (SIX6 [5]) | binding signal (SIX6 [6]) | binding signal (SIX6 [7]) | binding signal (SIX6 [8]) | binding signal (SIX6 [9]) | binding signal (SIX6 [10]) | binding signal (SIX6 [11]) | binding signal (SIX6 [12]) | binding signal (SIX6 [13])
CCCCAGCG | 9.09 upbm affinity estimate (log intensity, higher = more binding, comparable within an allelic series) | 8.99 upbm affinity estimate (log intensity, higher = more binding, comparable within an allelic series) | 9.25 upbm affinity estimate (log intensity, higher = more binding, comparable within an allelic series) | 9.01 upbm affinity estimate (log intensity, higher = more binding, comparable within an allelic series) | 9.24 upbm affinity estimate (log intensity, higher = more binding, comparable within an allelic series) | 9.04 upbm affinity estimate (log intensity, higher = more binding, comparable within an allelic series) | 9 upbm affinity estimate (log intensity, higher = more binding, comparable within an allelic series) | 9.14 upbm affinity estimate (log intensity, higher = more binding, comparable within an allelic series) | 9.23 upbm affinity estimate (log intensity, higher = more binding, comparable within an allelic series) | 9.18 upbm affinity estimate (log intensity, higher = more binding, comparable within an allelic series) | 9.13 upbm affinity estimate (log intensity, higher = more binding, comparable within an allelic series) | 9.15 upbm affinity estimate (log intensity, higher = more binding, comparable within an allelic series) | 9.2 upbm affinity estimate (log intensity, higher = more binding, comparable within an allelic series)
CGGCTTCC | 9 upbm affinity estimate (log intensity, higher = more binding, comparable within an allelic series) | 8.76 upbm affinity estimate (log intensity, higher = more binding, comparable within an allelic series) | 8.87 upbm affinity estimate (log intensity, higher = more binding, comparable within an allelic series) | 8.79 upbm affinity estimate (log intensity, higher = more binding, comparable within an allelic series) | 8.83 upbm affinity estimate (log intensity, higher = more binding, comparable within an allelic series) | 9 upbm affinity estimate (log intensity, higher = more binding, comparable within an allelic series) | 8.88 upbm affinity estimate (log intensity, higher = more binding, comparable within an allelic series) | 9 upbm affinity estimate (log intensity, higher = more binding, comparable within an allelic series) | 9.03 upbm affinity estimate (log intensity, higher = more binding, comparable within an allelic series) | 8.96 upbm affinity estimate (log intensity, higher = more binding, comparable within an allelic series) | 8.89 upbm affinity estimate (log intensity, higher = more binding, comparable within an allelic series) | 8.96 upbm affinity estimate (log intensity, higher = more binding, comparable within an allelic series) | 8.91 upbm affinity estimate (log intensity, higher = more binding, comparable within an allelic series)
AACGCGGC | 8.99 upbm affinity estimate (log intensity, higher = more binding, comparable within an allelic series) | 8.99 upbm affinity estimate (log intensity, higher = more binding, comparable within an allelic series) | 8.99 upbm affinity estimate (log intensity, higher = more binding, comparable within an allelic series) | 9.03 upbm affinity estimate (log intensity, higher = more binding, comparable within an allelic series) | 8.95 upbm affinity estimate (log intensity, higher = more binding, comparable within an allelic series) | 9.03 upbm affinity estimate (log intensity, higher = more binding, comparable within an allelic series) | 8.92 upbm affinity estimate (log intensity, higher = more binding, comparable within an allelic series) | 8.8 upbm affinity estimate (log intensity, higher = more binding, comparable within an allelic series) | 8.99 upbm affinity estimate (log intensity, higher = more binding, comparable within an allelic series) | 8.84 upbm affinity estimate (log intensity, higher = more binding, comparable within an allelic series) | 8.94 upbm affinity estimate (log intensity, higher = more binding, comparable within an allelic series) | 8.94 upbm affinity estimate (log intensity, higher = more binding, comparable within an allelic series) | 8.96 upbm affinity estimate (log intensity, higher = more binding, comparable within an allelic series)
GTATCATA | 11.5 upbm affinity estimate (log intensity, higher = more binding, comparable within an allelic series) | 10.5 upbm affinity estimate (log intensity, higher = more binding, comparable within an allelic series) | 11.5 upbm affinity estimate (log intensity, higher = more binding, comparable within an allelic series) | 9.93 upbm affinity estimate (log intensity, higher = more binding, comparable within an allelic series) | 10.8 upbm affinity estimate (log intensity, higher = more binding, comparable within an allelic series) | 11.2 upbm affinity estimate (log intensity, higher = more binding, comparable within an allelic series) | 10.6 upbm affinity estimate (log intensity, higher = more binding, comparable within an allelic series) | 11.5 upbm affinity estimate (log intensity, higher = more binding, comparable within an allelic series) | 11.3 upbm affinity estimate (log intensity, higher = more binding, comparable within an allelic series) | 11.4 upbm affinity estimate (log intensity, higher = more binding, comparable within an allelic series) | 11.3 upbm affinity estimate (log intensity, higher = more binding, comparable within an allelic series) | 11.2 upbm affinity estimate (log intensity, higher = more binding, comparable within an allelic series) | 11.3 upbm affinity estimate (log intensity, higher = more binding, comparable within an allelic series)
GGCGGACC | 8.97 upbm affinity estimate (log intensity, higher = more binding, comparable within an allelic series) | 8.88 upbm affinity estimate (log intensity, higher = more binding, comparable within an allelic series) | 9.01 upbm affinity estimate (log intensity, higher = more binding, comparable within an allelic series) | 8.96 upbm affinity estimate (log intensity, higher = more binding, comparable within an allelic series) | 8.9 upbm affinity estimate (log intensity, higher = more binding, comparable within an allelic series) | 8.83 upbm affinity estimate (log intensity, higher = more binding, comparable within an allelic series) | 8.88 upbm affinity estimate (log intensity, higher = more binding, comparable within an allelic series) | 8.99 upbm affinity estimate (log intensity, higher = more binding, comparable within an allelic series) | 8.91 upbm affinity estimate (log intensity, higher = more binding, comparable within an allelic series) | 8.99 upbm affinity estimate (log intensity, higher = more binding, comparable within an allelic series) | 8.82 upbm affinity estimate (log intensity, higher = more binding, comparable within an allelic series) | 8.92 upbm affinity estimate (log intensity, higher = more binding, comparable within an allelic series) | 8.89 upbm affinity estimate (log intensity, higher = more binding, comparable within an allelic series)
AGCGGCGC | 8.85 upbm affinity estimate (log intensity, higher = more binding, comparable within an allelic series) | 8.89 upbm affinity estimate (log intensity, higher = more binding, comparable within an allelic series) | 8.85 upbm affinity estimate (log intensity, higher = more binding, comparable within an allelic series) | 8.89 upbm affinity estimate (log intensity, higher = more binding, comparable within an allelic series) | 8.88 upbm affinity estimate (log intensity, higher = more binding, comparable within an allelic series) | 8.98 upbm affinity estimate (log intensity, higher = more binding, comparable within an allelic series) | 8.84 upbm affinity estimate (log intensity, higher = more binding, comparable within an allelic series) | 8.81 upbm affinity estimate (log intensity, higher = more binding, comparable within an allelic series) | 8.91 upbm affinity estimate (log intensity, higher = more binding, comparable within an allelic series) | 8.86 upbm affinity estimate (log intensity, higher = more binding, comparable within an allelic series) | 8.82 upbm affinity estimate (log intensity, higher = more binding, comparable within an allelic series) | 8.72 upbm affinity estimate (log intensity, higher = more binding, comparable within an allelic series) | 8.83 upbm affinity estimate (log intensity, higher = more binding, comparable within an allelic series)
